# Results taken from PubChem BioAssay AID540321 (Johns Hopkins Ion Channel Center, 2011).
# Values without a mark were called inactive.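 The calls were made as follows: active = Inhibition of the Kir2.1 potassium channel over 30% at some tested dose, plus a fitted dose response curve; inactive = no Kir2.1 inhibition at any dose, or no curve fitted.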
# Molecular target: Inward rectifier potassium channel 2 (Mus musculus) (UniProt P35561)
# Test: Kir2.1 channel inhibition, specificity check, SAR follow-up, selectivity assay for KCNK9 inhibitor project, cell-based, FluxOR thallium flux, CRC round 2 (AID 540321)
# Settings: Kir2.1-expressing cells; series mostly up to 30 µM; fluorescence ratio, lower = inhibition: at the top concentration
# Chain of Inward rectifier potassium channel 2 (Mus musculus) (P35561 whole entry, looked up): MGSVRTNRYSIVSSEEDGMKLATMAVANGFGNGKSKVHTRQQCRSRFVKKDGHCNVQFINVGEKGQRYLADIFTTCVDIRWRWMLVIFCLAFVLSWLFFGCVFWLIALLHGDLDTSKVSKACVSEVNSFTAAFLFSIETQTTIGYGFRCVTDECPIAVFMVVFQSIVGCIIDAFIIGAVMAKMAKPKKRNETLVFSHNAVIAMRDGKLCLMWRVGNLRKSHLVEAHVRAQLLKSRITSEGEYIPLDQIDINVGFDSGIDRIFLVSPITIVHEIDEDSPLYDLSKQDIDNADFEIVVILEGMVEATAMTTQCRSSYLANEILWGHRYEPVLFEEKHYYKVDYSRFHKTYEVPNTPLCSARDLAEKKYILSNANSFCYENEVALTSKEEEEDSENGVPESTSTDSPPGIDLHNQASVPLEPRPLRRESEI
row,Structure (SMILES),"fluorescence ratio, lower = inhibition"
1,COc1ccccc1C(=O)Nc1cccc(NC(=O)c2ccccc2OC(F)(F)F)c1,1.79
2,COc1ccccc1-c1n[nH]c(=S)n1C(C)C1CC2CCC1C2 (stereo not given),1.68
3,CC(C1CC2CCC1C2)n1c(-c2ccoc2)n[nH]c1=S (stereo not given),1.15
4,O=C(Nc1cccc(NC(=O)c2ccccn2)c1)c1ccccc1,1.67
5,Cc1cccc(C(=O)Nc2cccc(NC(=O)c3ccc(C(F)(F)F)cc3)c2)c1,1.6
6,O=C(Nc1cccc(NC(=O)c2ccco2)c1)c1ccccc1,1.68
7,Cc1cccc(C(=O)Nc2cccc(NC(=O)C3CCCCC3)c2)c1,1.5
8,CCOc1ccccc1NC(=O)c1cccc(NC(=O)C2CCCC2)c1,1.63
9,O=C(Nc1cccc(NC(=O)c2cccnc2)c1)c1ccccc1,1.57
10,Cc1cccc(S(=O)(=O)Nc2cccc(NC(=O)c3ccccc3)c2)c1,1.58
11,COc1ccccc1NC(=O)c1cccc(NC(=O)c2ccccc2OC)c1,1.93
12,Cc1cccc(C(=O)Nc2cccc(NC(=O)c3ccncc3)c2)c1,1.68
13,COc1ccc(C(=O)Nc2cccc(NC(=O)c3ccccc3)c2)cc1,1.37
14,CCOc1ccccc1NC(=O)c1cccc(NC(=O)C2CCOC2)c1 (stereo not given),1.92
15,CCOc1ccccc1NC(=O)c1cccc(NC(=O)c2cccc(Cl)c2)c1,1.84
16,CC(C1CC2CCC1C2)n1c(-c2cccc(Cl)c2)n[nH]c1=S (stereo not given),1.62
17,CCOc1ccc(NC(=O)c2cccc(NC(=O)C3CCCC3)c2)cc1,1.78
18,Cc1cccc(-c2n[nH]c(=S)n2C(C)C2CC3CCC2C3)c1 (stereo not given),1.66

row,Structure (SMILES),"fluorescence ratio, lower = inhibition"
1,Cc1cccc(C(=O)Nc2cccc(NC(=O)c3ccccc3OCC(C)C)c2)c1,1.39
2,Cc1cccc(C(=O)Nc2cccc(NC(=O)c3ccc(Cl)cc3)c2)c1,1.77
3,COc1ccccc1NC(=O)c1cccc(NC(=O)C2CCCC2)c1,1.82
4,Cc1cccc(C(=O)Nc2cccc(NC(=O)c3cccs3)c2)c1,1.54
5,Cc1cccc(C(=O)Nc2cccc(NC(=O)c3cccc(Cl)c3)c2)c1,1.62
6,Cc1cccc(C(=O)Nc2cccc(NC(=O)c3cccc(C)c3)c2)c1,1.81
7,CC(C1CC2CCC1C2)n1c(-c2ccco2)n[nH]c1=S (stereo not given),1.39
8,CC(C1CC2CCC1C2)n1c(C2CCOC2)n[nH]c1=S (stereo not given),1.79
9,CCOc1ccccc1NC(=O)c1cccc(NC(=O)c2ccc(OC)cc2)c1,1.69
10,CC(c1ccccc1)n1c(-c2ccco2)n[nH]c1=S (stereo not given),1.67
11,CCOc1ccccc1NC(=O)c1cccc(NC(=O)c2ccccc2C(F)(F)F)c1,1.79
12,COc1cccc(C(=O)Nc2cccc(NC(=O)c3cccc(C)c3)c2)c1,1.55
13,COc1ccccc1NC(=O)c1cccc(NC(=O)CC2CCCC2)c1,1.81
14,COc1ccc(-c2n[nH]c(=S)n2C(C)C2CC3CCC2C3)cc1 (stereo not given),1.69
15,COc1cccc(OC)c1C(=O)Nc1cccc(NC(=O)c2cccc(C)c2)c1,1.74
16,O=C(Nc1cccc(NC(=O)C2CCCCC2)c1)c1ccccc1,1.75
17,Cc1cccc(C(=O)Nc2ccccc2NC(=O)c2ccccc2)c1,1.62
